We go through 75 molecules from PubChem BioAssay AID624300 (Southern Research Specialized Biocontainment Screening …, 2012).

Screen size: about 2,400 compounds; about 360 (15%) were called active.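 Rule for the calls: active = viability falls under 70% at one or more tested concentrations, taken as toxicity; inactive = viability stays over 70% at every dose.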 Not all results are given here. Entries with a potency or affinity are not part of this list.

This experiment in a line: HeLa cell cytotoxicity, dose response, cytotoxicity control for MgcRacGAP inhibitor project (AID 624300). The conditions noted are these: CellTiter-Glo luminescence, 24 h; series mostly up to 100 µM.
As for `CNC(=S)N/N=C/c1ccc(N2CCOCC2)s1`, the outcome was inactive.
Consider `NC(=O)N/N=C/c1ccc(N2CCOCC2)s1`, for which the call was inactive.
The entry for `COc1cc(/C=N/n2cnnc2)ccc1OC(=O)c1ccncc1` is “inactive”.
The entry for `CSc1nc(=S)c2[nH]c(=S)[nH]c2[nH]1` is “inactive”; for `CCCCn1c(C)cc2cc(O)ccc21` it is “inactive”; for `COc1ccc(N2CCN(C(=O)c3ccccc3N(C)S(=O)(=O)c3ccccc3)CC2)cc1` it is “inactive”.
The entry for `COc1cc2c(cc1NCc1ccc3c(c1)OCO3)oc1ccccc12` is “inactive”; for `COc1cc(CNCc2cc(OC)c(OC)c(OC)c2)cc(OC)c1` it is “inactive”; for `CCc1cc(/C(Cc2cscn2)=N\O)c(O)cc1O` it is “inactive”.
Regarding `CCN(CC)c1ccc(NC(=O)COC(=O)CCc2cc(OC)c(OC)c(OC)c2)cc1`, the call was inactive.
The entry for `O=C(CN1CCN(C/C=C/c2ccccc2)CC1)Nc1ccccc1C(=O)NC1CC1` is “inactive”; for `CCn1c2ccccc2c2cc(N)ccc21` it is “inactive”.
The result for `COc1cc(CNCc2ccccc2C(F)(F)F)cc(OC)c1` reads “inactive”; that for `COc1ccccc1CNCC(=O)NCc1ccc(C)cc1`, “inactive”.
`CCn1c2ccccc2c2cc(NC(=O)CNC)ccc21`: the call was inactive.
The entry for `COc1ccc(/C=N\NC(=O)c2ccc(=O)[nH]n2)cc1O` is “inactive”.
The entry for `O=C(c1cccc(F)c1)N1CCN(C2CCCCC2)CC1` is “inactive”; for `CN(C)CCCNc1ncnc2sc(-c3ccccc3)cc12` it is “inactive”.
The entry for `Cc1cc(C)c(OCCCCN2CCC(C)CC2)c(Br)c1` is “inactive”; for `O=C(CN1CCN(c2ccc(O)cc2)CC1)NC(=O)NCc1ccco1` it is “inactive”; for `COc1cc(/C=N\NC(=O)CNC(=O)C2COc3ccccc3O2)ccc1O` (stereo not given) it is “inactive”.
With `Oc1ccc(C2=Nn3c(nnc3-c3ccco3)SC2)cc1O`, the molecule was classed as inactive.
The entry for `CCN(CC)c1ccc(NC(=O)COC(=O)CCC(=O)c2cccs2)cc1` is “inactive”.
On to `O=C(Cc1coc2cc(O)ccc12)NNC(=O)c1cccs1`, for which the result was inactive.
Turning to `CN(C)c1ccc(C(=O)NC2(N3CCC3=O)CCCC2)cc1`, the result was inactive.
The entry for `Cc1ccn2c(NC3CCCC3)c(-c3ccncc3)nc2c1` is “inactive”; for `Cc1ccc(Nc2c(-c3ccco3)nc3ccccn23)cc1` it is “inactive”.
The result for `O=CNc1ccc2c(c1)Cc1cccc(NC=O)c1-2` reads “inactive”; that for `O=C(CNCc1ccco1)Nc1ccc(Oc2ccccc2)cc1`, “inactive”; that for `Cc1ccccc1OCCn1c(=S)[nH]c2c(N)ncnc21`, “inactive”.
The entry for `CC1CC(C)CN(CC(=O)NC(c2ccccc2)c2ccccc2)C1` (stereo not given) is “inactive”; for `Cc1c(-c2ccccc2)sc(N)c1C(=O)N1CCOCC1` it is “inactive”; for `CCN(CC)c1ccc(NC(=O)C2=CC=CN3CCS(=O)(=O)N=C23)cc1` it is “inactive”.
With `CCOc1cc(/C=C2\N=C3CCCCCN3C2=O)ccc1O`, the molecule was called inactive.
Take `CCOC(=O)C1=C(O)/C(=C\c2ccc(O)c(OCC)c2)N=C1C`: the result was inactive.
The result for `COc1ccccc1N1CCN(CC(=O)NCC2CCCO2)CC1` (stereo not given) reads “inactive”; that for `Cc1cc(C)nc(SCC(=O)c2ccc(O)c(O)c2)n1`, “inactive”; that for `O=C(CSc1nnnn1-c1ccc(F)cc1)c1ccc(O)c(O)c1`, “inactive”.
The result for `COc1cc(/C=N/NC(=O)c2ccc(N3CCCC3=O)cc2)ccc1O` reads “inactive”.
The entry for `COc1cccc2cc(C(=O)Oc3ccc(NC(C)=O)cc3)c(=O)oc12` is “inactive”.
Consider `Cc1ccc(C)c(OCC(O)CN2CCC(C)CC2)c1C` (stereo not given), for which the outcome was inactive.
As to `O=S(=O)(c1ccc2ccccc2c1)N1CCN(c2ccc(O)cc2)CC1`, the outcome was inactive.
The result for `Cc1ccc(S(=O)(=O)N2CCN(C(=O)CN3CCN(c4ccc(O)cc4)CC3)CC2)cc1` reads “inactive”; that for `COc1cc(C(=O)N/N=C/c2cn(Cc3ccccc3)c3ccccc23)ccc1O`, “inactive”.
The result for `O=C1CCCC(O)=C1C=Nc1ccc(O)cc1` reads “inactive”.
As for `COc1cc(/C=N/N=C2\CC3CCC2(C)C3(C)C)ccc1O` (stereo not given), the molecule was called inactive.
Regarding `O=C(C[n+]1ccccc1)N/N=C/c1ccc(O)cc1`, the result was inactive.
The result for `CCN(CC)c1ccc(/C=N/NC(=O)c2cc3ccccc3[nH]2)cc1` reads “inactive”; that for `COc1ccc(C)cc1NC(=O)C(NCC(O)c1ccccc1)c1ccccc1` (stereo not given), “inactive”; that for `CC(=O)N1CCN(c2ccc(NCc3ccccc3)cc2)CC1`, “inactive”.
The entry for `CCc1nc(Nc2ccc(N3CCN(C(C)=O)CC3)cc2)c2oc3ccccc3c2n1` is “inactive”.
The result for `COc1cc(/C=C/C(=O)OCC(=O)c2ccc(OC(F)F)cc2)ccc1O` reads “inactive”; that for `CCN(CC)c1ccc(NC(=O)c2ccc3c(c2)OCO3)cc1`, “inactive”; that for `CCN(CC)c1ccc(NC(=O)c2ccc(S(=O)(=O)N3CCOCC3)cc2)cc1`, “inactive”.
In the case of `C/C=C(\C)CN1CCN(c2ccc(C)cc2)CC1`, the call was inactive.
The entry for `N#C/C(=C/c1ccc(N2CCOCC2)o1)c1nc2ccccc2[nH]1` is “inactive”.
Turning to `COc1cc(/C=C(\C#N)C(=O)c2c[nH]c3ccccc23)cc(OC)c1O`, the result was inactive.
The entry for `N#C/C(=C\c1ccc(N2CCOCC2)o1)c1nc2ccccc2[nH]1` is “inactive”; for `COc1cc(/C=C(\C#N)C(=O)Nc2ccc3c(c2)OCCO3)ccc1O` it is “inactive”; for `CN1C=CC=C/C1=C(\C#N)c1nc2ccccc2[nH]1` it is “inactive”.
The result for `COc1ccccc1N1CCN(/N=C/c2cc(OC)c(O)c(OC)c2)CC1` reads “inactive”; that for `COc1ccc(CN2CCN(Cc3ccccc3F)CC2)cc1OC`, “inactive”.
The entry for `CN(c1ccccc1)S(=O)(=O)c1cccc(C(=O)NCCc2ccc(O)c(O)c2)c1` is “inactive”; for `COc1cccc(OC)c1C(=O)N1CCN(Cc2ccc3c(c2)OCO3)CC1` it is “inactive”; for `COc1cc(/C=C/C(=O)OCC(=O)N(C)Cc2ccccc2)ccc1O` it is “inactive”.
For `Cc1ccc(C2=NN=C(NC(=O)CSc3nncn3C)SC2)cc1`, the result was inactive.
The result for `COc1cc(/C=N/NC(=O)CC2C(=O)NN=C2C)ccc1O` (stereo not given) reads “inactive”; that for `CCN(CC)c1ccc(NC(=O)CN2C(=O)NC3(CCc4ccccc43)C2=O)cc1` (stereo not given), “inactive”; that for `Nc1ccc(C(=O)c2ccc3c(c2)OCCO3)cc1N`, “inactive”.
The entry for `COc1cc(-c2nc3ccccc3s2)ccc1O` is “inactive”.
The entry for `Cc1ccc(S(=O)(=O)Nc2nsc(N)n2)cc1` is “inactive”.
As to `Oc1ccc(Cc2ccccc2Cl)c(O)c1`, the result was inactive.
The result for `CCOc1cc(/C=N/NC(=O)C(C)Sc2ccccn2)ccc1O` (stereo not given) reads “inactive”; that for `COc1cc(/C=N\Nc2cc(=O)n(C)c(=O)n2C)ccc1O`, “inactive”.
The entry for `COc1cc(/C=C/C(=O)OCC(=O)N(CC(C)C)c2c(N)n(Cc3ccccc3)c(=O)[nH]c2=O)ccc1O` is “inactive”.
